# Records with an inconclusive call do not appear. A call without a number means that no potency is given here. The source made the active and inactive calls. Calls come from the whole dose curve; as a rule, active = well fitted inhibition curve with a large enough effect; inconclusive = small, poorly fitted or top-dose-only effect; inactive = flat fitted curve, though single readings scatter.
# Tested on: CRL-7250
# Test: qHTS assay to identify novel small-molecules to repurpose for Merkel cell carcinoma treatment (AID 1296009); note: nearly all actives have a fitted effect of over 60% in size
# Settings: MCC and control cell lines, CellTiter-Glo viability, 72 h; series mostly up to 92 µM
# Outline: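 Dose-response viability screen; 72 hr exposure at 37 degree celsius; CellTiter-Glo added, 10 min room temperature, luminescence read; RLUs scaled between no-cell and DMSO wells.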
Structure (SMILES),Potency,outcome
COc1ccc(CCN(C)CCCOc2nsc(-c3ccccc3)n2)cc1OC,inactive,
OCC1=CC[C@@H]2C=CO[C@@H](O[C@@H]3O[C@H](CO)[C@@H](O)[C@H](O)[C@H]3O)[C@H]12,inactive,
C[C@@H]1O[C@@H](OC2C(CO)OC(OCC3OC(OC(=O)[C@]45CCC(C)(C)CC4C4=CCC6[C@@]7(C)CC[C@@H](O)[C@](C)(C(=O)O)C7CC[C@@]6(C)[C@]4(C)CC5)C(O)C(O)C3O)C(O)C2O)[C@H](O)[C@H](O)[C@H]1O (some centres undefined),,inactive [at 9.27 µM]
C=CC(C)(CC/C=C(\C)CC/C=C(\C)CC(O)/C=C(\C)C(=O)O)O[C@@H]1O[C@H](CO)[C@@H](O)[C@H](O)[C@H]1O[C@@H]1O[C@H](CO)[C@@H](O)[C@H](O)[C@H]1O (some centres undefined),inactive,

# — PubChem BioAssay (NCATS)
